# In the supplement of paper PMC3334620:
# Whole data set: some 33,000 sequences, median “E-score (-0.5 to 0.5)” near -0.013, cut for the highest 2% near 0.3. What follows is part of a selection rich in the highest values, with near analogues and random picks from the rest.
# Target: T1, Msn1 (UniProt P22148)
# T1 sequence: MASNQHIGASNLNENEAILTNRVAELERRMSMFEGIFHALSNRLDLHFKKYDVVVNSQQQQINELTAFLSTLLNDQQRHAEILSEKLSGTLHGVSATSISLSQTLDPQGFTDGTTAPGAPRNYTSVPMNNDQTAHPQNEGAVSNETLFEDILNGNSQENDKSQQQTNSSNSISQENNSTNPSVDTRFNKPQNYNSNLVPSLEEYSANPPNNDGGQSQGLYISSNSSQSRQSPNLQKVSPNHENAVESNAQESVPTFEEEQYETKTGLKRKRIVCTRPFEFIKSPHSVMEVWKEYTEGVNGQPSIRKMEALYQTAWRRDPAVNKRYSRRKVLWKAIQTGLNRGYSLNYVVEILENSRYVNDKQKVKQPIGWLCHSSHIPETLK
# Assay: PBM E-score (8-mer binding enrichment) (E-score (-0.5 to 0.5)); higher = stronger / more preferred TF binding
# Conditions: protein concentration: 200 nM; construct: GST-full length
# Description: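 Universal 'all 10-mer' protein binding microarrays (Agilent AMADID 015681) probed with GST-tagged S. cerevisiae TFs (full-length or DBD) made by in vitro transcription/translation (PURExpress), about 100-200 nM. Bound TF was detected with fluorescent anti-GST. Each ungapped 8-mer (which stands for itself and its reverse complement) is scored by the PBM enrichment score (E-score), a modified Wilcoxon-Mann-Whitney statistic from -0.5 to +0.5, computed with the Universal PBM Analysis Suite. Scale: above 0.35 generally sequence-specific binding.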
row,Sequence,PBM E-score
1,ATGACACA,0.287
2,GCTCCCAC,-0.135
3,GAAGGGCC,-0.143
4,ACTAAAAA,0.309
5,CCTTGTCC,0.449
6,CCGATTGC,0.104
7,CCGGACAC,0.288
8,AAGCCAAG,-0.237
9,AATAATAT,0.33
10,CCAGACAG,-0.094
11,TCGTGACA,0.314
12,ACGGACAA,0.474
13,CCACCAAC,-0.0306
14,AATGTCAA,0.3
15,CAAGACAA,0.367
16,TATTGTCA,0.282
17,CATCAGAA,0.00838
18,ACTAATCA,0.152
19,AGTTAAAT,0.0476
20,CAGACACA,0.28
21,CAGACAGA,0.0672
22,CCTTGCGA,0.028
23,GCTTCTAC,-0.0502
24,GTGAGACA,0.315
25,CTATGACA,0.375

row,Sequence,PBM E-score
1,GACTCCTC,-0.149
2,GACAATAC,0.377
3,GCAAATGC,-0.113
4,TACACAAA,0.205
5,TAGGCCTA,-0.0564
6,GAGTGTCC,0.232
7,AAAGACAA,0.418
8,GACATACC,0.4
9,AATATTAT,0.208
10,AACATACC,0.107
11,ATTATGTG,0.151
12,ATAAAGTG,0.154
13,CAGGTGAA,0.0265
14,TAATGAAA,0.226
15,AAGAGACA,0.288
16,CTAGACAA,0.305
17,AAGTACAC,0.192
18,AAGGACGG,-0.145
19,TCTAGCAA,0.0862
20,CATGCAGA,-0.0066
21,AGGGGGCC,-0.412
22,CGTGTCCC,0.437
23,TCAGACCA,-0.0852
24,AGGGGACG,-0.0829
25,AACATTGC,-0.162

row,Sequence,PBM E-score
1,AACCGACC,-0.0206
2,AGGATGTG,-0.0903
3,AGAAATCC,-0.0711
4,ACCTCGAG,-0.0305
5,GTCAGAGA,0.0303
6,AACAAGTC,0.103
7,AGAAATGG,-0.076
8,AATGACAC,0.213
9,ATACATAT,0.264
10,AAATTGTT,0.143
11,ACGGTTCT,-0.0415
12,CCATTGGC,-0.0912
13,GACATTAC,0.442
14,ATACAGCA,0.103
15,AACAATAC,0.158
16,AGAACAAG,0.151
17,GAAGGATA,-0.142
18,CGGACGAG,0.0588
19,ATTTGCCG,0.136
20,AGTACAAT,0.29
21,CGACAAGC,-0.0394
22,GCGGGTGA,-0.0547
23,ACAAAAGA,0.27
24,GACATACA,0.414
25,GACCACCA,-0.246

row,Sequence,PBM E-score
1,CGCGGACG,0.181
2,AATTCATC,-0.22
3,AGCCAATA,-0.113
4,CACAAGCC,-0.139
5,ACAAACTG,0.158
6,ACAAAACC,0.239
7,AAAACCTG,0.0428
8,GCATGTAA,-0.12
9,ATTGTCCC,0.462
10,ATGTACCC,0.115
11,AGACATAA,0.373
12,ACGGGACT,0.0899
13,AAATATGT,0.37
14,AGACACAC,0.133
15,CCGACATA,0.215
16,ACAATACA,0.0447
17,AGCCACGA,-0.181
18,GCTCAACA,-0.0111
19,TGTACCAA,0.328
20,CAAATTTG,0.32
21,AATGTCCG,0.481
22,TACGGAGA,-0.0508
23,AATGGTCG,-0.0526
24,CGAGTGGC,-0.181
25,GAGGATCC,-0.0362

row,Sequence,PBM E-score
1,ATACCCAA,0.195
2,CGGGCAGC,-0.122
3,GCTAGGAC,0.267
4,CTAGACAG,0.00829
5,CCCAGACC,-0.348
6,CAAAACTG,0.127
7,TATGGAGA,0.0848
8,ATCCCGTC,-0.0856
9,CTGGTATC,-0.0417
10,ACTAGCTG,0.0299
11,CAAATGTG,0.229
12,TCCTTAGA,0.117
13,AATAGACA,0.259
14,CTCCTAAC,-0.278
15,CATAGACG,0.194
16,GCACAGGA,0.0138
17,GACAGACA,0.414
18,AACAAGTA,-0.0396
19,ACAATGTC,0.452
20,CGCGTGTC,0.344
21,AAGACAGG,0.0873
22,ATGGACAG,0.251
23,CCCTATAC,-0.129
24,ATGTTCAA,0.185
25,AGTGTCCA,0.219

row,Sequence,PBM E-score
1,GGACATAA,0.477
2,CACAATCC,0.119
3,CCTGATAG,-0.222
4,TAGGGACA,0.484
5,CCAGGTGC,-0.205
6,TACATTGA,0.105
7,CTTTGTTA,0.215
8,CAAGATAA,0.324
9,GGAAGACA,0.251
10,ATTTGCAA,0.103
11,CTAGACAC,0.0417
12,GTACGAAC,0.311
13,GACAGACC,0.0373
14,CCTTTGAA,-0.154
15,AAATGGAC,0.338
16,GAGGAGCA,-0.184
17,AACATTCC,-0.0175
18,ATATTAAT,0.243
19,TGTACACA,0.279
20,GGGACCAA,-0.0643
21,CCCTCTGA,-0.174
22,AACATGTA,0.186
23,CCACTTGC,-0.132
24,GAGTGTGC,0.0104
25,CATTACGG,0.0771

row,Sequence,PBM E-score
1,AGCATACC,-0.0756
2,ACGTGTCG,0.0594
3,AGGACCAG,-0.141
4,CTCCGGGA,-0.0499
5,GTGAGAAA,0.124
6,TTGGACAA,0.47
7,GTGTCGTA,0.228
8,AACATATC,0.0631
9,GGACAACA,0.337
10,TACATACA,0.207
11,ATGTACAC,0.268
12,TATGTAAA,0.0978
13,ATTTGTCA,0.46
14,AGCTACGA,-0.11
15,CGGACCTA,0.00062
16,CCCAGCCA,-0.156
17,GAAGTCCA,0.212
18,ATATGTGG,0.0596
19,CCAACGGC,-0.132
20,ATAGATCC,-0.0574
21,TGTCTTAA,0.375
22,CACAAGAA,0.105
23,AGGGACGC,-0.0191
